Assay results: PubChem BioAssay (Tox21)
Results filed as inconclusive are left out. Where a call stands in place of a potency, no number is given. Activity calls are given as the source filed them. Calls follow the shape of the dose curve; as a rule, active = well fitted curve in the direction sought with a large enough effect in the repeat runs; inconclusive = weak or mixed curves; inactive = no such curve, though single readings can be large; an effect the other way counts as inactive or inconclusive.

Legend:
[1] = qHTS assay to identify small molecule agonists of the RXR signaling pathway - cell viability counter screen (AID 1159529); also: nearly all actives have a fitted effect of over 50% in size; also: potency is read from the fitted curve at half-maximal effect
Procedure, shortened: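 Compounds dissolved in DMSO were pinned onto HEK 293T cells carrying a beta-lactamase reporter under RXR-alpha control and incubated 16 hr. Cytotoxicity was then quantified by CellTiter-Glo luminescence.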

[2] = qHTS assay to identify small molecule antagonists of the retinoid acid receptor (RAR) signaling pathway - cell viability counter screen (AID 1159551); also: nearly all actives have a fitted effect of over 35% in size; also: potency is read from the fitted curve at half-maximal effect
Procedure, shortened: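 Measured by luminescent ATP detection, viability reflects C3RL4 cells treated 6 h at 37 C with test chemicals in the presence of 1 uM (final) retinol.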

[3] = qHTS assay to identify small molecule agonists of the retinoic acid receptor (RAR) signaling pathway (AID 1159553)
Procedure, shortened: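 6 hr compound exposure (DMSO vehicle) of overnight-plated C3RL4 RARE-luc cells at 37 C; luminescence quantified after 30 min RT with luciferase reagent.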

[4] = qHTS assay to identify small molecule antagonists of the retinoic acid receptor (RAR) signaling pathway (AID 1159552; also: nearly all actives have a fitted effect of over 50% in size)
Procedure, shortened: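 Test chemicals and DMSO controls were pin-transferred onto C3RL4 cells a day after seeding; retinol (1 uM final) followed at once. Luminescent reporter output was quantified after 6 hr of co-incubation and 30 min with detection reagent.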

[5] = qHTS assay to identify small molecule antagonists of the estrogen related receptor (ERR) signaling pathway - cell viability counter screen (AID 1224818); also: series mostly up to about 46 µM
Procedure, shortened: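 Compounds dissolved in DMSO were applied to ERR cells seeded at 2,000 per well 6 h earlier. Cell viability followed 17.5 h later via 30-min CellTiter-Fluor fluorescence.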

[6] = qHTS assay to identify small molecule antagonists of the estrogen related receptor signaling pathway with the pleiotropic PPARgamma coactivator (PGC) cell viability counter screen (AID 1224822; also: series mostly up to about 46 µM)
Procedure, shortened: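 Counter screen for cell viability: PGC/ERR cells, 6 h pre-incubation after plating, 17.5 h compound exposure at 37 C, fluorescence from CellTiter-Fluor after 30 min.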

Compound | Potency [1] | Potency [2] | Potency [3] | Potency [4] | outcome [5] | outcome [6]
CNNC | inactive | inactive | inactive | – | – | –
N#Cc1ccncc1 | inactive | inactive | inactive | – | – | –
CC1=C(C(=O)Nc2ccccc2)S(=O)(=O)CCO1 | inactive | inactive | inactive | – | – | –
C#CCN1C(=O)COc2cc(F)c(N3C(=O)C4=C(CCCC4)C3=O)cc21 | inactive | inactive | inactive | – | – | –
O=[N+]([O-])c1ccc(CBr)cc1 | inactive | inactive | inactive | inactive | – | –
O=C(N[C@H]1CN2CCC1CC2)c1cc2ccoc2cn1 | inactive | inactive | inactive | inactive | – | –
O=C(Nc1ccccc1)N(Cc1ccc(Cl)cc1)C1CCCC1 | inactive | inactive | inactive | – | – | –
Cc1cc(C)c(C(=O)P(=O)(C(=O)c2c(C)cc(C)cc2C)c2ccccc2)c(C)c1 | inactive | inactive | inactive | inactive | – | –
CCC(C)(C)c1cc(-n2nc3ccccc3n2)c(O)c(C(C)(C)CC)c1 | inactive | inactive | inactive | – | – | –
Fc1ccc(C2(Cn3cncn3)OC2c2ccccc2Cl)cc1 (stereo unspecified) | inactive | inactive | inactive | inactive | – | –
O=[N+]([O-])c1cccc(O)c1 | inactive | inactive | inactive | – | – | –
NC(=S)C(N)=S | inactive | inactive | inactive | inactive | – | –
C=CCC1=C(C)[C@@H](OC(=O)[C@@H]2[C@@H](C=C(C)C)C2(C)C)CC1=O | 21.9 µM (active) | 54.5 µM (active) | inactive | – | – | –
CCS(=O)(=O)CCSP(=O)(OC)OC | inactive | inactive | inactive | inactive | – | –
CCN(CC)C(=O)[C@@H]1C=C2c3cccc4[nH]cc(c34)C[C@H]2N(C)C1 | inactive | inactive | inactive | inactive | – | –
CC(C)(C)OC(=O)c1ncn2c1[C@@H]1CCCN1C(=O)c1c(Br)cccc1-2 | inactive | inactive | inactive | – | – | –
CC(C)CP(=S)(S)CC(C)C | inactive | inactive | inactive | inactive | – | –
Cc1ncsc1CCCl | – | – | – | – | inactive | inactive
